# In PubChem BioAssay AID1508600 (Functional Genomics Laboratory (NCATS/FGL), 2020):
# Hit rate of the full screen: of about 53,000 sequences, about 3,700 (7%) were called active.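 How the source made its calls: active means gene knockdowns whose robust z-score for IL-1 alpha signal is at least 2 or at most -2, so actives lie on both sides; inactive means the rest.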 This excerpt belongs to a sample that is enriched for actives.
# Experiment: Components of the Cytosolic LPS Sensing Pathway: Gene Identification via Genome-wide siRNA Screen;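 further: robust z of the log signal after scaling to non-targeting control siRNA wells of the plate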
# Conditions: RAW264.7 macrophages, IL-1a HTRF, actives lie on both sides, screened at 100 nM (by protocol), cells primed 5 h with Pam3CSK4 first
# Method in brief: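 IL-1a HTRF of supernatants after 24 hour LipidA transfection of Pam3CSK4-primed (5 hours) RAW264.7 cells, 48h post-siRNA transfection (100 nM). Scores: percent of plate negative-control median, then log-based robust z-score.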
row,Sequence,z-score
1,GGCGGUUAAUGACAAGAACTT against Sdk2,-0.0303 (inactive)
2,CCCAGACUCAGUUUUAACUTT against Spsb4,-1.88 (inactive)
3,GGGACUUGGAUCGAAUGGATT against Apeh,0.326 (inactive)
4,GCUUUCAGUGAGGUACAAGTT against Gm4425,-1.25 (inactive)
5,GGCUGUGAAAAAACUAGAATT against Serpina1e,-0.359 (inactive)
6,GGCUUUAUCAGAUCCAACCTT against Tmem108,2.47 (active)
7,GGGCAGCAUCGGACUAAAUTT against Agtr1a,2.35 (active)
8,CCCAUCAGACUUUGACCGUTT against Lbh,-1.45 (inactive)
9,GGAAGUAAAAACAUACCUUTT against Chac2,2.02 (active)
10,CCAUAUGGUAACCAAACCGTT against Ldb1,-0.896 (inactive)
11,GGUACAAUGUUCAUACCAATT against Rab9b,0.528 (inactive)
12,GGCUAAAAUAAAGAAGAAGTT against Cfap100,0.00546 (inactive)
13,GCCUUAGGGAGUGUUAAAATT against Spink8,-0.304 (inactive)
14,GCCCUCAACCAUAAUUCAATT against Zscan21,2.15 (active)
15,GCCUUCGUCUCCAAGUAUATT against Plagl1,-0.305 (inactive)
16,CCUUUGUCCGGUCCAUUCCTT against Hk1,-0.654 (inactive)
17,GGAGAAGAAGGGAAAGCAUTT against Tub,-1.4 (inactive)
18,GCAAGUUAACCAGACCCAATT against Mro,0.709 (inactive)
19,GGCCAAUGCACUGUGUUACTT against Tinag,1.25 (inactive)
20,GGCAGUUUGACAACUUUAATT against Fibp,-0.653 (inactive)
21,GGCCAACACUAACACAGACTT against Tmem268,-0.357 (inactive)
22,CGUUACCAUGAGAGUUAAUTT against Pcdhb19,3.83 (active)
23,GCCACAUGGUUAAUAAGAGTT against Postn,-1.5 (inactive)

row,Sequence,z-score
1,GCUAGUGGUAAGUCAACCATT against Iqsec1,-0.882 (inactive)
2,GGUAUUUAGAAACAUCAGUTT against Wls,-2.16 (active)
3,CGUCCUAGGAAUCUACUUUTT against Itgad,2.63 (active)
4,GGAGAUGAAAUCUACAAAUTT against Igfbp1,-0.592 (inactive)
5,CGAUAAAAGAGAGAUGAUUTT against Rap1gds1,0.699 (inactive)
6,GGAUAGACUUGAUUCUUGGTT against Emid1,0.491 (inactive)
7,GGGCUUCUUUGACCUCAUCTT against Kdelr1,-2.71 (active)
8,CCGAGGUUGUGAAACGAUGTT against Trp63,-1.47 (inactive)
9,GGCAACAAAUCAAAGCAGCTT against Anxa7,1.4 (inactive)
10,UGGAUACUCUAUCUCAAGCTT against Serpinb9g,-0.479 (inactive)
11,GCGUGUCUUGCUCUUUUGATT against Usp22,-1.21 (inactive)
12,GGAACUAGUUUUUAUACUCTT against Igfbp1,2.23 (active)
13,GCAUAAAGCACCCGGAGAGTT against Zbtb32,-1.53 (inactive)
14,GGUGACUUGGAAGAGCCCATT against Il1rapl2,-0.637 (inactive)
15,GGAUUCCAAUUUUAUUCCATT against Brca1,1.57 (inactive)
16,GGGCCAAACCCAGAACUAUTT against Sema4g,1.5 (inactive)
17,GGUUUUACUGUAGACCUUUTT against Hnrnpa1,0.542 (inactive)
18,CGAAUGACCUCGAUAGCUGTT against Gm5082,0.195 (inactive)
19,GGAUACAGUUAAGAGAUAUTT against Xpr1,-1.34 (inactive)
20,GGUAGUGCCAUAAUUUCUGTT against Nipal2,-0.782 (inactive)
21,CCUAAUACCUUCAGUGUUCTT against Ptcd3,0.865 (inactive)
22,GCAUGAGUUAUCAUAAUCATT against Itgb2,1.04 (inactive)
23,GGCCUCAGCUCACAACAAATT against Sf3b4,-1.71 (inactive)

row,Sequence,z-score
1,GGUCAAGUCAGUAACUGCATT against Olfr10,0.747 (inactive)
2,GCACAUGCCAUACAACCAUTT against Fads1,0.655 (inactive)
3,GGCAGGUAUGGAUGUAUUGTT against Renbp,-1.72 (inactive)
4,CCCAAGAUCUAAGAGUAUUTT against Rin3,-1.18 (inactive)
5,GGUGCAACAAUCAUUUGAATT against Casp4,-0.431 (inactive)
6,GCCAUUGCUAUCCAUCGUGTT against Ddx39b,-2.57 (active)
7,CCCUCAUACCGCUUAGAACTT against Tctex1d4,-0.786 (inactive)
8,CCUUGUUGCUCUGUCGAUCTT against Grina,0.0669 (inactive)
9,GCAUUUCACCGUCAUGAACTT against Ttll12,-2.55 (active)
10,GGCAAUGUCAGAGCUAAUCTT against Mettl25,0.596 (inactive)
11,CCAGAGAGAUACCUGAUCUTT against Tas2r113,-0.993 (inactive)
12,CGAACAGUGCUUCGUAUGUTT against Lims1,-1.04 (inactive)
13,CCCAGCUCUGUUUAAUGAUTT against Klf8,-0.449 (inactive)
14,GGCCAAGAAAAUCCUGUGGTT against Mfsd5,-2.71 (active)
15,GGGCAUCUCAGAUUUAGCUTT against Cct3,-0.0572 (inactive)
16,CCUGUAGGAGUGACUUCCUTT against Crbn,0.223 (inactive)
17,GGAUGCUUGUGGACCUGUGTT against Olfr1123,1.14 (inactive)
18,GGGCCAGACUCCAUACUAUTT against Arid1a,3.71 (active)
19,CCCUGUGACUCCAAAAUGATT against Dbh,-1.01 (inactive)
20,GAACUUUUUUUCUGUGAACTT against Olfr175,-1.58 (inactive)
21,GGCGUACGUAGACAAGUACTT against Scaf11,-2.23 (active)
22,GCUCUCGUAGACUGCUAUATT against Ppp1r14c,2.13 (active)
23,GGAGAUAAUCCUUGUCACGTT against Whamm,0.592 (inactive)
